We go through seven molecules from PubChem BioAssay (NCATS).

Common to all, as to experiment: Cytotoxic Profiling of Annotated Libraries Using Quantitative High-Throughput Screening (AID 1296008); also: nearly all actives have a fitted effect of over 60% in size
Common to all, as to settings: Five cell lines viability, CellTiter-Glo ATP luminescence, 48-72 h; max response: active compounds read low
On the technique in general: In ATP-based viability assays light output follows the ATP content of the culture.

One assay deals with CRL-7250. The essentials:
(§1)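 Cytotoxicity was measured as CellTiter-Glo ATP luminescence, read after 10 min at room temperature. Compound treatment of the cells lasted 48 or 72 hr at 37 degrees Celsius in a qHTS format.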

A further assay relates to HEK293. The gist of the method: as §1
The subject of a further assay is HaCat. The essentials: as §1
The subject of another assay is KB-3-1. The gist of the method:
as §1

A further assay has as its system NIH3T3. The essentials:
as §1

Structures are written as SMILES. Results filed as inconclusive are left out. Values without a mark were called inactive. Active and inactive are the calls of the source. Calls follow the shape of the dose curve; as a rule, active = well fitted inhibition curve with a large enough effect; inconclusive = small, poorly fitted or top-dose-only effect; inactive = flat fitted curve, though single readings scatter.
% is scaled to controls: 0 for no effect and ±100 for the full control effect; potency is read from the fitted curve at half-maximal effect.

With `C=C(C)C1Cc2cc(C(=O)OC3OC(CO)C(O)C(O)C3O)ccc2O1` (stereo not given), the max response in the assay on CRL-7250 was -9%; in the assay on HEK293, -15%; in the assay on HaCat, -9.03%; in the assay on KB-3-1, 0.614%; with NIH3T3 it was -5.26%.
In the case of `CC1(C)CC[C@]2(C(=O)O[C@@H]3O[C@H](CO)[C@@H](O)[C@H](O)[C@H]3O)CC[C@]3(C)C(=CCC4[C@@]5(C)C[C@@H](O)[C@H](O)[C@](C)(C(=O)O)C5CC[C@]43C)C2C1O` (stereo not given in full), the max response was 2.5% with CRL-7250; -1.42% in the assay on HEK293; 1.77% in the assay with HaCat; -4.21% with KB-3-1; -9.14% in the assay with NIH3T3.
As for `CC(=O)O[C@@H]1[C@@H](CO)O[C@@](CO)(O[C@H]2O[C@H](COC(=O)/C=C/c3ccccc3)[C@@H](O)[C@H](O)[C@H]2O)[C@H]1O`, the max response in the assay on CRL-7250 is -0.112%; in the assay with HEK293, 0.799%; in the assay with HaCat, -9.37%; in the assay with NIH3T3 it was 1.35%. Moreover, the outcome in the assay on KB-3-1 was inactive.
With `Cc1ccc(NC(=O)C(=O)NC2CC(C)(C)NC(C)(C)C2)cc1`, in the assay with CRL-7250, the molecule was called inactive. In addition, the max response in the assay on HEK293 is 1.35%; with HaCat, -22.4%; with KB-3-1, -0.25%; in the assay on NIH3T3, -7%.
For the molecule `COc1c2c(c(C)c3c1C(=O)OC3)OC1(C)CC(O)C34OC(OC)(OC3(C)C)C(O)CC4(C)C1C2` (stereo not given), the call in the assay with CRL-7250 and in the assay with KB-3-1 was inactive. Moreover, the max response in the assay on HEK293 was -9.65%; in the assay on HaCat, -21.2%; in the assay on NIH3T3, -1.37%.
`C=C1CCC2C(C)(C)C(O)CCC2(C)C1CCC(C)CCOC(C)=O` (stereo not given): the molecule was called inactive in the assay on CRL-7250. The max response is -19.2% with HEK293, -5.36% in the assay with HaCat, 3.19% in the assay on KB-3-1 and -9.96% in the assay on NIH3T3.
As to `COC(=O)N[C@H](C(=O)N1[C@@H]2CC[C@@H](C2)[C@H]1c1nc2ccc(-c3ccc4c(c3)C(F)(F)c3cc(-c5cnc([C@@H]6CCC7(CC7)N6C(=O)[C@@H](NC(=O)OC)C(C)C)[nH]5)ccc3-4)cc2[nH]1)C(C)C`, the max response with CRL-7250 was -2.17%; in the assay on HaCat it was -33.1%; in the assay on KB-3-1 it was -8.63%; with NIH3T3 it was -14.9%. In addition, the Potency in the assay on HEK293 was 3.99 µM (active).
